Shown are actives, neighbours in structure and some others; about 12% of the full set was active somewhere.
Sfp PPTase inh: blocks B. subtilis Sfp PPTase activity; Biochemical Sfp PPTase activity, qHTS; Q9F4F7; Potency, µM, most hits filed as inhibitors; actives 3.5% (n = 310,000); AID 1490;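 note: the enzyme is Sfp with the accession as filed and its product quenches rhodamine fluorescence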
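Fluorescence-quenching assay: 15 nM Sfp-PPTase preincubated 15 min at room temperature with compound, then 5 uM rhodamine-CoA and 12.5 uM BHQ-2-labelled YbbR peptide added. Fluorescence (ex 525/em 598 nm) read at start and after 30 min; difference gives rate.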
VP16 counter: Gal4-VP16 reporter inhibition counter-screen. Drosophila S2 Gal4-VP16 UAS-luciferase, luminescence, 20 h. Potency, µM (titrated, usually from 53.6 µM), hits mostly inhibitors. actives 3.5% (n = 310,000). AID 2546;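 note: Gal4-VP16 expression switched on by copper sulfate through the metallothionein promoter; nearly all actives have a fitted effect of over 50% in size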
ALDH1A1 block: blocks purified human ALDH1A1 activity. P00352. Purified ALDH1A1, NADH fluorescence, propionaldehyde substrate. actives 7.3% (n = 220,000). Potency, µM (titrated, usually from 75.3 µM), hits mostly inhibitors; active = well fitted inhibition curve with a large enough effect, not every such curve was filed as active; inconclusive = small, poorly fitted or top-dose-only effect, or another doubt; inactive = no such curve, though single readings can be large or run the other way
PLK1 PBD inh: PLK1 (human) polo-box domain binding inhibition; P53350; Plk1 PBD binding of FITC phosphopeptide, fluorescence polarization; Potency, µM, hits mostly inhibitors; actives 2.8% (n = 360,000); AID 720504; note: series mostly up to about 57 µM; nearly all actives have a fitted effect of over 65% in size
RORgamma inh: inhibitors of mouse ROR gamma transcriptional activity; P51450; Drosophila S2 Gal4-RORgamma UAS-luciferase reporter, 20 h; Potency, µM (titrated, usually from 53.6 µM), actives largely listed as inhibitors; actives 5.4% (n = 310,000); AID 2551; note: nearly all actives have a fitted effect of over 60% in size
Target sequence (P51450 whole entry, looked up, the tested form may be a part): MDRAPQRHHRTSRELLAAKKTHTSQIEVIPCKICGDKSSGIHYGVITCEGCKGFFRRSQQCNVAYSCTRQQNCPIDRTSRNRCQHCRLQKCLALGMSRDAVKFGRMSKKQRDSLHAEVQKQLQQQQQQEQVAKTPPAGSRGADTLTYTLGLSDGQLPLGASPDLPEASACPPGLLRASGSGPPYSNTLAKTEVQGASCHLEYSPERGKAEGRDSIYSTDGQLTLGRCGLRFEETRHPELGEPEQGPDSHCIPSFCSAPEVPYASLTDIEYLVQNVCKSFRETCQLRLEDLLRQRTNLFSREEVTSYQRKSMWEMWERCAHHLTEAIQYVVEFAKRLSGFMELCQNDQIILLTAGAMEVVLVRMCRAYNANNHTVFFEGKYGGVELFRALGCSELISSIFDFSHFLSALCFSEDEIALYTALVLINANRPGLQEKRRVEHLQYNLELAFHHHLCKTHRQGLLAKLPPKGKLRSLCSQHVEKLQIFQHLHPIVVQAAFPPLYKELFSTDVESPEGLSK
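Drosophila S2 cells stably expressing Gal4-DBD/mouse RORγ fusion under metallothionein promoter plus UAS-luciferase; compound 1 h, then 700 uM CuSO4 induction for 20 h at ambient temperature; inhibition read as reduced luminescence.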
A number is an active result; 0 = inactive; ? = inconclusive; - = no result given; [ ] = dose if it differs, or a comment. Unless noted, calls come from the whole dose curve; as a rule, active = well fitted curve in the direction sought with a large enough effect; inconclusive = small, poorly fitted or top-dose-only effect, or another doubt; inactive = no such curve, though single readings can be large; an effect the other way counts as inactive or inconclusive.

SMILES | Sfp PPTase inh | VP16 counter | ALDH1A1 block | PLK1 PBD inh | RORgamma inh
COc1ccc(CN(C)C(=O)Cn2cc(C)c(=O)[nH]c2=O)cc1OC | - | - | - | 27µM | -
c1ccn2cc(-c3ccc4c(c3)OCCO4)nc2c1 | 0 | ? | ? | 0 | 3.5µM
CSc1ncnc2ncn(C)c12 | - | - | - | 0 | -
O=C1NN(c2ccc(Br)cc2)C(=O)/C1=C\c1ccc(O)cc1O | 0 | 0 | - | 30µM | 0[1.91 µM]
O=C(CSc1nc2ccccc2o1)N1CCN(C(=O)c2ccco2)CC1 | 0 | 0[0.365 µM] | 13µM | 0 | 0
Cc1ccc(C)n1-c1ccc(C(=O)NN)cc1 | 0 | 0 | 0 | 3µM | 0
Cc1nn(CCCC(=O)Nc2cc(Oc3ccc(F)cc3)cc([N+](=O)[O-])c2)c(C)c1[N+](=O)[O-] | 0 | 10µM | 0 | 0 | ?
Brc1ccc(-c2nc3ncccn3c2NC2CCCCC2)o1 | 0 | 0 | 0 | 21µM | 0
Cc1ccccc1OCC(=O)N/N=C1\CC(=O)CC(C)(C)C1 | 0 | 0 | - | 0 | 0
COc1ccc(CNC(=O)CCc2ccc(S(=O)(=O)N3CCCCCC3)cc2)cc1OC | - | - | - | 0 | -
Oc1c(Cl)cccc1C=Nc1cc(C(F)(F)F)ccc1N1CCCC1 | ? | ? | 0 | 12µM | 11µM
O=C(NC(=S)N1CCN(C/C=C/c2ccccc2)CC1)c1ccc(Cl)nc1 | 0 | 0.316µM | 17.8µM | ? | 0.112µM
O=C(c1ccc(N2CCCCCC2)c([N+](=O)[O-])c1)N1CCc2ccccc21 | 0 | 0 | ? | - | 0
O=C(N/N=C/c1ccco1)c1cccc(NC(=O)c2cccc(Cl)c2)c1 | 0 | 0 | - | 0 | 0
CCN(CC)C(=O)CSc1ncnc2c1nnn2-c1ccc(OC)cc1 | 0 | 0 | 4µM | 0 | 0
NS(=O)(=O)c1ccc2c(c1)C1C=CCC1C(C1CC=CCC1)N2 (stereo unspecified) | 20µM | 0 | ? | 0 | 0
Cc1ccc(S(=O)(=O)N2C[C@H]3n4c(=O)ccc(=O)n4C[C@H](OC(=O)NCc4ccco4)[C@@]3(O)C2)cc1 | - | - | - | 0 | -
CC(C)Cc1nc2ccccc2[nH]1 | 0 | 0 | - | 0 | 0
COC(=O)C[C@@H]1CC[C@H](NC(=O)Nc2ccc(F)cc2)[C@@H](CO)O1 | - | - | - | 0 | -
CN1C[C@@H]2[C@@H]3C(=O)N(Cc4ccccc4)C(=O)[C@@H]3[C@](Cc3ccccc3)(C1=O)N2C(=O)c1ccc(Cl)cc1 | - | - | - | 0 | -
O=C(NCCc1ccccc1)c1c(O)c2cccc3c2n(c1=O)CC3 | 0 | 0 | ? | 0 | 0
CCNC(=O)C[C@@H]1CC[C@@H]2NC[C@@H](O)COC[C@H]2O1 | - | - | - | 0 | -
O=C(CN1CC(=O)Oc2ccccc21)NCc1ccco1 | 56.2µM | 0 | ? | 0 | 0
Cc1ccccc1Cc1c(C)nc2c(C(=O)NCc3ccco3)cnn2c1C | 50µM | 0 | ? | 0 | 0
O=c1[nH][nH]c(-c2ccccc2)c1-c1ccccc1 | - | - | - | 0 | -
SMILES | Sfp PPTase inh | VP16 counter | ALDH1A1 block | PLK1 PBD inh | RORgamma inh
Cn1cc(C(=O)NCc2ccc(F)cc2)cn1 | 0 | 0 | 0 | 23.8µM | 0
COc1ccccc1NC=C1C(=O)OC2(CCCCC2)OC1=O | 0 | 0 | 0.0562µM | 0 | 0
COc1ccc(C(=O)N2C(=S)NC(=O)/C2=C\c2ccc(C)cc2)cc1 | 50µM | ? | ? | 0 | ?
COc1ccccc1CNC(=O)CCNS(=O)(=O)c1cccc2nonc12 | 0 | 0 | - | 0 | 0
Cc1cnc(CNc2ncncc2-c2ccc(C(=O)N(C)C)cc2)cn1 | 0 | 0 | 0 | - | 0
Cc1nn(-c2ccc(N3CCOCC3)nn2)c(C)c1CCC(=O)NCc1ccccc1 | 0 | 0 | - | 0 | 0
CC1=C(C(N)=O)C(c2cccs2)NC(=S)N1 (stereo unspecified) | 0 | 0 | ? | 27µM | 0
CCCCCCCCCCCCC/C=C/[C@@H](O)[C@H](CO)N(C)C | 0 | 0 | 0 | - | 0
Cc1ccc(NC(=S)NCc2cccs2)cc1 | 0 | ? | 0 | 0 | 11µM
Cc1cccc(-c2cc3nc4c(c(N5CCOCC5)n3n2)CCCC4)c1 | ? | - | ? | 0 | 0[0.365 µM]
c1ccc2c(c1)CCN(c1nc(CN3CCOCC3)nc3sc4c(c13)CCCC4)C2 | 0 | ? | ? | 0 | 11.2µM
CC1(C(=O)NS(=O)(=O)c2ccccc2Cl)CCN1C(=O)c1ccccc1CCc1ccccc1 (stereo unspecified) | - | - | - | 0 | -
CCCN1C[C@H](CSC)C[C@H]2c3cccc4[nH]cc(c34)C[C@@H]21 | 0 | 0 | 0 | - | 0
O=C(NCc1ccco1)C(=O)NCC1OCCN1S(=O)(=O)c1ccccc1 (stereo unspecified) | 0 | 0 | ? | 0 | 0
Cc1cc2c(c(=O)o1)C(c1cccs1)C(C#N)=C(N)O2 (stereo unspecified) | ? | ? | ? | 0 | 14µM
COc1ccccc1-c1cc(C(F)(F)F)nc(N2CCCC2)n1 | 0 | 0 | ? | 0 | 0
COc1ccccc1C(=O)NNC(=O)C1CCCO1 (stereo unspecified) | 0 | 0 | - | 0 | 11µM
CCOC(=O)CSc1nc2c(sc3ccc([N+](=O)[O-])cc32)c(=O)n1Cc1ccco1 | 3.55µM | 5.62µM | ? | 0 | 8.91µM
CCOC(=O)CSc1nc2ccccc2c(=O)n1NC(=O)c1ccccc1 | 0 | 0 | 0 | 0 | 0
Cc1cccc(Cn2c(=O)n(-c3ccc(CC(=O)NCc4ccco4)cc3)c(=O)c3sccc32)c1 | 22.4µM | 0 | ? | 0 | 0
O=C1CC(N2CCC(c3nc4ccccc4o3)CC2)C(=O)N1c1ccc(Cl)c(C(F)(F)F)c1 (stereo unspecified) | 0 | ? | 8.91µM | 0 | ?
Cc1ccc(NC(=S)Nc2ccc3[nH]c(=O)[nH]c3c2)cc1C | 0 | ? | ? | ? | 11µM
Cc1ccccc1C(=O)N1CC(=O)Nc2ccc(F)cc2C1c1ccccc1 (stereo unspecified) | 0 | 0 | - | 0 | 0
CC(C)C[C@H](NC(=O)c1nc[nH]c1C(=O)N1CCC(C)CC1)C(=O)OC(C)(C)C | 0 | ? | - | 0 | 16µM
CCCCN(C(=O)C(C)N1C(=O)c2ccccc2C1=O)c1c(N)n(CC(C)C)c(=O)[nH]c1=O (stereo unspecified) | - | - | - | 0 | -
SMILES | Sfp PPTase inh | VP16 counter | ALDH1A1 block | PLK1 PBD inh | RORgamma inh
CCCCOc1ccc(C(=O)NNC(=O)C2C3C=CC(C3)C2C(=O)O)cc1 (stereo unspecified) | 44.7µM | 0 | - | 0 | ?
Cc1ccc(N2C(=O)c3cccc4c(C(=O)O)ccc(c34)C2=O)cc1 | 0 | 0 | ? | 0 | 0
C[C@@H](N)CCCP(=O)(O)O | 0 | - | ? | - | -
Cc1ccccc1OCC(=O)Nc1ccncc1 | 0 | 11µM | - | 0 | ?
CN1CCN(c2ncc3nc(-c4cccs4)c(=O)n(CCC#N)c3n2)CC1 | 0 | 6.31µM | ? | - | 0.708µM
CC(C)(C)C(=O)COc1ccccc1[N+](=O)[O-] | 0 | 0 | 20µM | 0 | 0
COc1cc(C(=O)O/N=C2/C=CC(=O)C(C)=C2C)cc(OC)c1OC | 0 | 4.47µM | ? | ? | 3.55µM
Cc1ccccc1CSCC(Nc1ccc(C(=O)O)cc1[N+](=O)[O-])C(=O)O (stereo unspecified) | 0 | 0 | 16µM | 0 | 0
O=C(O)Cc1[nH]cnc1C(=O)O | - | - | 0[13.5 µM] | - | -
CCC(=O)NC(c1cccs1)c1ccc2cccnc2c1O (stereo unspecified) | ? | 1.1µM | 0 | 0 | 0.5µM
CCCNC(=S)NC1CCCC1 | 0 | ? | 0 | 0 | 11.2µM
C[C@@H]1CCCN(C[C@@H](O)CN2CCCc3ccccc32)C1 | - | - | 0[13.5 µM] | - | -
CNc1nc2[nH]c(=O)c3c(c2s1)OC(N)=C(C#N)C3c1cccc(F)c1 (stereo unspecified) | 79.4µM | 0 | 7.08µM | 0 | 0
Cc1ccc(O)c(N=Nc2ccc(S(=O)(=O)N3CCCC3)cc2)c1 | 0 | 0 | - | 0 | ?
